From PubChem
This is a sample that favours compounds with a hit; in the whole collection about 1.5% have one here.
HIF activator = HIF pathway transcriptional activation | U2OS HRE-luciferase reporter, luminescence; normalized: DMSO 0%, desferrioxamine 100% | activation, % at 7.5 µM (by protocol) | 300,000 compounds, 0.32% hits | AID 1910;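 active = mean activation of at least 10% of the iron chelator positive control signal, with at least half of replicates also reaching 10%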
PP5 primary = PP5 (human) phosphatase inhibition. P53041. purified PP5c, OMFP substrate fluorescence. inhibition, % at 6.7 µM. 320,000 compounds, 0.18% hits. AID 1987;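 active = inhibition above the campaign's mean inhibition across all tested compounds plus 3 SD, cut at about 9.5% in these data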;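 note: 0% = DMSO only and 100% = 100 µM cantharidin control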
PP1 counter = counter-screen for PP5 inhibitors: inhibitors of human PP1-alpha; AID 2235; purified PP1alpha, OMFP fluorescence; inhibition, % at 6.7 µM; P62136; 320,000 compounds, 0.9% hits;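 active = inhibition above the mean inhibition of all tested compounds plus 3 SD, computed separately for each screening campaign, cut at about 15% in these data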
Target sequence (P62136 whole entry, looked up): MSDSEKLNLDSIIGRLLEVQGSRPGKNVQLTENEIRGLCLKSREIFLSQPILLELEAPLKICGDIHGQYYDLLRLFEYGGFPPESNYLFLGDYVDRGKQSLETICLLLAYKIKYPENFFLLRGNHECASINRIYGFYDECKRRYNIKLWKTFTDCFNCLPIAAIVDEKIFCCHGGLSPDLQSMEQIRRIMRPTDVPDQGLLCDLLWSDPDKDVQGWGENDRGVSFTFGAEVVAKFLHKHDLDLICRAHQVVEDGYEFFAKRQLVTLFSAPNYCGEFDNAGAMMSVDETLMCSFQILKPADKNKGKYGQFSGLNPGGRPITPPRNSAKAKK
Dyrk1A ADPGlo = blocks rat Dyrk1A kinase activity. Q63470. ADP-Glo luminescence, NFATc1 peptide. inhibition, % at 12.5 µM. 310,000 compounds, 0.43% hits. AID 504441; in the data active = inhibition above about 50%;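 note: plate controls were vehicle with enzyme for no effect and no enzyme for full effect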
STK33 inh = inhibitors of human STK33 kinase; inhibition, % at 10 µM; 320,000 compounds, 0.073% hits; purified STK33, MBP phosphorylation, ADP-Glo luminescence; AID 2661; Q9BYT3;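 active = inhibition at or above 25%, using the most active replicate where run in duplicate; inactive = inhibition below 25%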
* = called active by the depositor; nt = no result shown.

SMILES	HIF activator	PP5 primary	PP1 counter	Dyrk1A ADPGlo	STK33 inh
CCOC(=O)c1sc(=S)n(-c2ccccc2)c1C	19*	4	5	nt	0
COc1cc(OC)cc(C(=O)NCC2CCCN(C(=O)c3csc(C)n3)C2)c1 (stereo not drawn)	0	0	-4	-1	1
CC(C)(C)C(=O)N1CCN(c2ccnc3cc(Cl)ccc23)CC1	-8	5	-4	17	7
CC(C)(C)c1ccc(-n2ncc3c2CCCC3NC(=O)C2=NNC(=O)CC2)cc1 (stereo not drawn)	0	0	2	-5	0
Cc1oc(-c2ccc(F)cc2)cc1-c1nn2c(-c3ccoc3C)nnc2s1	1	3	15*	4	3
O=C(CCc1nc2sc3c(c2c(=O)[nH]1)CCCC3)Nc1ccccc1Cl	0	-1	16*	0	-1
COc1ccc2nc(NC(=O)/C=C/c3ccc4c(c3)OCO4)sc2c1	4	-1	-2	nt	-1
COC(=O)c1ccc2c(c1)C(C)(C)C(/C=C/c1ccc(O)cc1)=[N+]2C	-4	7	17*	6	7
CCCN(CCC)C(C)C(=O)NCC1(c2ccccc2)CCCC1 (stereo not drawn)	719*	-3	-5	2	-2
CCC(=O)Nc1cc(C(=O)O)ccc1Sc1ccccc1	0	-2	17*	-2	-1
Nc1ccc(Sc2ccccc2)nc1	0	1	0	8	-2
Cc1nn(C(=O)CCCC(=O)NCc2ccccc2)c2ccccc12	0	2	-2	-4	0
O=[N+]([O-])c1cccc(/C=N/Nc2nc(C(Cl)(Cl)Cl)nc3ccccc23)c1	0	0	0	18	0
CCCCC(=O)N1CCN(c2nc3ccc(F)cc3s2)CC1	9.8*	2	-3	10	-1
N#C/C(=C/C=C/c1ccccc1)C(=O)Nc1ccccc1	0	0	-4	-13	16*
CCOC(=O)c1c[nH]c2ccc3ccccc3c2c1=O	-2	5	2	7	-1
Cc1ccc(S(=O)(=O)N2CCCCC2)cc1C(=O)OC(C)C(=O)NC1CCCCC1C (stereo not drawn)	nt	nt	nt	-4	nt
C=CCn1c(SCC(C)=O)nc2scc(-c3ccco3)c2c1=O	0	2	15*	5	3
C/C(=N\Nc1cccc([N+](=O)[O-])c1)c1cc(F)ccc1O	2	3	-5	4	0
O=C(O)c1ccc(S(=O)(=O)N2CCN(c3ccccn3)CC2)cc1	0	2	2	5	0
CN(CCS(=O)(=O)c1ccc(Cl)cc1)Cc1cccnc1	116*	-4	-2	-3	1
O=C(Nc1ccc(F)cc1)Nc1nnc(Cc2ccccc2)s1	1	0	17*	10	-1
N#Cc1ccccc1OCCCN1CCC(Cc2ccccc2)CC1	45*	-2	-3	-1	-1
Cc1ccc(-c2nnc3n2N=C(c2ccc(Br)cc2)CS3)cc1	0	2	-1	-2	-2
CC(=O)OCCCNc1cc(Sc2nc3ccccc3s2)c2nonc2c1[N+](=O)[O-]	1	6	1	0	0
SMILES	HIF activator	PP5 primary	PP1 counter	Dyrk1A ADPGlo	STK33 inh
Cc1ccc(OCCNC(=O)CCc2nc3sc4c(c3c(=O)[nH]2)CCCC4)cc1	45*	0	-1	10	-1
COc1cccc(C2C3=C(N=c4s/c(=C\c5ccccc5O)c(=O)n42)c2ccccc2CC3)c1OC (stereo not drawn)	616*	-3	3	nt	0
Cc1nn(Cc2ccc(Cl)cc2)c(C)c1NC(=O)C(c1ccccc1)c1ccccc1	0	2	-2	-3	0
COc1cccc(C(=O)N/N=C(/c2ccccc2)c2ccccn2)c1	11*	4	6	6	2
CN(C)c1ccc(S(=O)(=O)NCC(=O)N2CCN(c3ccccc3)CC2)cc1[N+](=O)[O-]	0	1	-3	12	0
O=C(c1ccc2c(c1)OCCO2)N1CCN(c2ncc(C(F)(F)F)cc2Cl)CC1	0	1	-2	-1	nt
C(=N\Nc1nc2ccccc2[nH]1)/c1cccc2nccnc12	47*	0	-1	17	1
Cc1ccc(Nc2nc(N)nc(CSc3nnnn3-c3ccccc3)n2)cc1	0	-1	16*	-5	-1
Cc1ccccc1-c1cc2nc(C)c(Cl)c(=O)n2[nH]1	0	1	-1	-1	-3
C#CCn1cc(/C=N/NC(=O)COc2cccc3cccnc23)c2ccccc21	0	2	2	0	1
CN(C)CCCNC(=O)c1ccc(-c2cc(O)c3ncccc3c2)cc1	nt	nt	nt	22	1
CCCc1cc(=O)oc2c(CNc3ccc(OCC)cc3)c(O)ccc12	2	1	0	nt	-3
CCc1ccc(OCC(=O)Nc2ccncc2)c(Br)c1	13*	3	1	16	4
O=C(O)c1cc(S(=O)(=O)NC(CO)C(O)c2ccc([N+](=O)[O-])cc2)ccc1Br (stereo not drawn)	0	2	-2	-2	0
CC(C(=O)N1CCCC1)N1CCN(S(=O)(=O)c2ccccc2)CC1 (stereo not drawn)	nt	nt	nt	-4	-3
N#CC1(NC(=O)COC(=O)c2ccc(-c3ccc(O)cc3)cc2)CCCCC1	nt	2	16*	9	1
Cc1cccc2c1[nH]c1nc(N/N=C\c3ccco3)nnc12	1	5	0	nt	1
COc1ccc(/C=C2\SC(=O)N(CCC(=O)N(C)C3CCS(=O)(=O)C3)C2=O)cc1 (stereo not drawn)	64*	-1	-2	0	2
C(=N\Nc1nc2ccccc2[nH]1)/c1ccc2c(c1)OCCO2	-5	2	0	27	9
Nc1nonc1C(=O)N/N=C/c1cc(Br)ccc1O	22*	-1	-1	-3	0
COc1ccccc1CN1CC(C(=O)NCCN2CCOC2=O)CCC1=O (stereo not drawn)	1	nt	nt	-3	0
COc1ccc(OCc2n(CC(=O)OC3CC(C)CCC3C(C)C)c3ccccc3[n+]2C)cc1 (stereo not drawn)	0	2	16*	16	1
CC1CN(c2ccc(NC(=S)NNCCC#N)cc2)CC(C)O1 (stereo not drawn)	0	-1	-5	2	-1
CCN(CC)S(=O)(=O)c1ccc(N/N=C(\C)c2ccc(OC)cc2O)nc1	9.6*	3	3	25	-1
O=C(CCN1CCN(c2ccccc2)CC1)N/N=C/c1ccccc1OC(F)F	0	-2	-4	4	-1
